# According to PubChem BioAssay:
# Activity calls are given as the source filed them. Unless noted, no rule for the calls is given here.
# Assays:
# [1] = anti-His antibody binders, primary screen, artefact control for SMM control protein annotation, biochemical, small-molecule microarray, 635 nm fluorescence (AID 1128); conditions: anti-His Alexa647 antibody binding, higher = more signal;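 also: score merges feature fluorescence with signal-to-noise for each printed compound spot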
# [2] = tested on: Human papillomavirus type 1a E7 protein (residues 1-88); assay: HPV1a E7 small-molecule binders, primary screen, biochemical, small-molecule microarray, residues 1-88, 635 nm (AID 1129); conditions: small-molecule microarray binding, fluorescence 635 nm; higher = more signal
# [3] = biological target: Focal adhesion kinase 1 (Homo sapiens) (UniProt Q05397); assay: small-molecule microarray binders of FAK, primary screen, biochemical, 635/667 nm fluorescence, BSA, DTT (AID 1130); conditions: PTK2 binding, 635 nm fluorescence, higher = more signal;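 also: composite of spot emission at 667 nm and signal to noise over triplicate slides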
# Sequence of Focal adhesion kinase 1 (Homo sapiens) (Q05397 whole entry, looked up): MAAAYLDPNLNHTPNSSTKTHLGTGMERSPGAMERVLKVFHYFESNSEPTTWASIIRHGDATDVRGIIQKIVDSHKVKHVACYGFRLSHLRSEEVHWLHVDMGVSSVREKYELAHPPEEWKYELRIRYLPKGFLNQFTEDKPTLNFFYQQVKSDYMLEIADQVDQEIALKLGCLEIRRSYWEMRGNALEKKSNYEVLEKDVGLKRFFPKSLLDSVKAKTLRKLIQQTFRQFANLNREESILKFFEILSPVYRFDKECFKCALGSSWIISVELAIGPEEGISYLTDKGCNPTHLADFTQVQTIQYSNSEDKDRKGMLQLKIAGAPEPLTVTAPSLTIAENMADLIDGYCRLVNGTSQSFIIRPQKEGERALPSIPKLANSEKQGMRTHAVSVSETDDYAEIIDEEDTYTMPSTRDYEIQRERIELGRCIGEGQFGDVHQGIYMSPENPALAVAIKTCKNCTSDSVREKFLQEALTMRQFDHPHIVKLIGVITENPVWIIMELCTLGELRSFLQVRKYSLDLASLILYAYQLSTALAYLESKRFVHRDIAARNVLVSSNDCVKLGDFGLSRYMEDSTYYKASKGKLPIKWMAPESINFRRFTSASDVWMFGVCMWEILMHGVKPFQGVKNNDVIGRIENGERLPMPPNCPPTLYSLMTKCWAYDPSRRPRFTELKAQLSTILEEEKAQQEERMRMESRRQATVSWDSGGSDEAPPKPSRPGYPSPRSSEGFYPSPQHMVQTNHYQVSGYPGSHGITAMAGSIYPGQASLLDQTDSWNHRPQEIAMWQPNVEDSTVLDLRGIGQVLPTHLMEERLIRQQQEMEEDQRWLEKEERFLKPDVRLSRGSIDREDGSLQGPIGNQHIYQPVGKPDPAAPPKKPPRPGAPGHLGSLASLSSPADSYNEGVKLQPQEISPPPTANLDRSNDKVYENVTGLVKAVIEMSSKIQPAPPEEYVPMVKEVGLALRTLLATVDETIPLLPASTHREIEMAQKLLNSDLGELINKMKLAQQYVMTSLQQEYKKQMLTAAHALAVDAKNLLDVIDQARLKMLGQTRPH
# [4] = tested on: Fibrinogen (Alexa647-labelled); assay: fibrinogen binders on compound microarrays, profiling panel, artefact control for SMM control-protein annotation, biochemical, small-molecule microarray, 635/667 nm fluorescence (AID 1131); conditions: fibrinogen-A647 binding fluorescence, higher = more signal;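 also: z-score merges 667 nm fluorescence with per-spot signal-to-noise over triplicate slides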
# [5] = biological target: Follistatin (Homo sapiens) (UniProt P19883); assay: follistatin binders on small-molecule microarrays, primary screen, biochemical, small-molecule microarray, 635/667 nm fluorescence (AID 1132); conditions: FST binding, 635 nm fluorescence, higher = more signal
# Sequence of Follistatin (Homo sapiens) (P19883 whole entry, looked up): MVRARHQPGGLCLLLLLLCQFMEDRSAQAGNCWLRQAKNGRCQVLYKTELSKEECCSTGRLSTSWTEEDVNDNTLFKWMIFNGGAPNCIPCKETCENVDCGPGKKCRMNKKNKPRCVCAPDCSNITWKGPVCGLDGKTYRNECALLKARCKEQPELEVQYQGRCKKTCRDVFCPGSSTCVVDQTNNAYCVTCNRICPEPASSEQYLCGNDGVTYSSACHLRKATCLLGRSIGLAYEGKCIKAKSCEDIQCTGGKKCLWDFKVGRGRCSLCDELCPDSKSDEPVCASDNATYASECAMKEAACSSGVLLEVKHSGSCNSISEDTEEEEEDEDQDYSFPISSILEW
# [6] = biological target: Fibroblast growth factor 2 (Homo sapiens) (UniProt P09038); assay: FGF2 binders on small-molecule microarrays, primary screen, biochemical, small-molecule microarray, 635/667 nm fluorescence (AID 1133); conditions: small-molecule microarray binding, FGF2, fluorescence 635/667; higher = more signal
# Sequence of Fibroblast growth factor 2 (Homo sapiens) (P09038 whole entry, looked up): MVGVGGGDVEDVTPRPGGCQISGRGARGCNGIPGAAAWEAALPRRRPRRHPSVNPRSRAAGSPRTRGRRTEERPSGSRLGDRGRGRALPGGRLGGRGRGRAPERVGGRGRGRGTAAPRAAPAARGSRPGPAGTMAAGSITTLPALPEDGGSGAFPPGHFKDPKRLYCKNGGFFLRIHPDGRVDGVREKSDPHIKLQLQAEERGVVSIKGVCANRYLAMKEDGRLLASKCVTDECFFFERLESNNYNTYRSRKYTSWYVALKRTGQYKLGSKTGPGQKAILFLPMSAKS
# [7] = mitochondrial membrane potential change in A549 cells, profiling panel, cell-based, JC-1 fluorescence, basal, 24 h, 100 nL (AID 1138); conditions: higher = more signal;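 also: A549 lung adenocarcinoma cells under basal conditions with no added stimulus; test concentration not given here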
# Lefty1 = Lefty1 binders on small-molecule microarrays, primary screen, biochemical, small-molecule microarray, 635/667 nm fluorescence (AID 1139); conditions: small-molecule microarray binding, fluorescence 635/667; higher = more signal
# [8] = tested on: wheat germ agglutinin (Triticum aestivum), Alexa647-labelled; assay: wheat germ agglutinin binders on compound microarrays, profiling panel, artefact control for SMM control-protein annotation, biochemical, small-molecule microarray, 635/667 nm fluorescence (AID 1140); conditions: WGA-A647 binding, 635 nm fluorescence, higher = more signal;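 also: score merges 667 nm feature emission with signal to noise over triplicate slides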
# [9] = biological target: Luciferin 4-monooxygenase (Photinus pyralis) (UniProt P08659); assay: firefly luciferase enzyme inhibitors, primary screen, biochemical, luminescence, purified enzyme, 2006 set (AID 1141); conditions: SteadyGlo luminescence, 30 min, higher = more signal, called active from +8 up or from −8 down;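 also: cell-free assay with purified firefly luciferase at 100 ng per well in PBS; test concentration not given here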
# Sequence of Luciferin 4-monooxygenase (Photinus pyralis) (P08659 whole entry, looked up): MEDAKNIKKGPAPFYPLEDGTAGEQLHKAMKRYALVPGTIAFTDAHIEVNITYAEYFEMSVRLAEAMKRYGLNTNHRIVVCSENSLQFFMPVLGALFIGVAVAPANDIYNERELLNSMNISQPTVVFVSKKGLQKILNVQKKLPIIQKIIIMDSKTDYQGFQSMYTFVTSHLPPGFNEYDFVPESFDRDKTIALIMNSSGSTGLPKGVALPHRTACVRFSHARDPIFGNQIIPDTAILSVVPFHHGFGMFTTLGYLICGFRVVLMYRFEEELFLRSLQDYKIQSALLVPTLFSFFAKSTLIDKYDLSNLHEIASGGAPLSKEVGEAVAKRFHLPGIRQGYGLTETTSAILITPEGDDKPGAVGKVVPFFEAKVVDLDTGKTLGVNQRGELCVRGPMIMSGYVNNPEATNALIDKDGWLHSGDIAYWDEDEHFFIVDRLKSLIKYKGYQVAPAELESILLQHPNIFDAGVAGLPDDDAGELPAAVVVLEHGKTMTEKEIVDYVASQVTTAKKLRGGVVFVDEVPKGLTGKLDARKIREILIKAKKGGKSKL
# [10] = tested on: Wnt5a (protein binding on small-molecule microarray); assay: Wnt5a binders on small-molecule microarray, primary screen, biophysical, 635/667 nm fluorescence (AID 1142); conditions: 635 nm fluorescence, higher = more signal;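 also: fluorescence read at 667 nm with signal to noise per printed feature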
# [11] = cell viability in Huh7 cells, primary screen, cytotoxicity control for HCV replication inhibitor project, CellTiter-Glo luminescence, basal, 48 h (AID 1143); conditions: Huh7 HCV replicon, higher = more signal, called active from +8 up or from −8 down;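 also: Huh7 hepatoma cells carrying a hepatitis C replication reporter with no stimulus; test concentration not given here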
# [12] = P. aeruginosa biofilm formation inhibitors, primary screen, PAO1 strain, BacTiter-Glo luminescence, LB-PBS (AID 1144); conditions: 12 h, higher = more signal
# [13] = CREB reporter modulators without forskolin, primary screen, cell-based, PC12, CRE-LacZ reporter, unstimulated (AID 1145); conditions: no forskolin, luminescence, 4.5 h, higher = more signal, called active from +8 up or from −8 down
# [14] = CREB reporter modulators under forskolin, primary screen, cell-based, PC12, CRE-LacZ reporter, forskolin-stimulated (AID 1146); conditions: luminescence, 4.5 h, higher = more signal, called active from +8 up or from −8 down;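 also: PC12 cells with 6xCRE LacZ reporter stimulated by forskolin 10 µM; beta-galactosidase reporter signal reflecting CREB driven transcription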
# [15] = biological target: Streptavidin (Streptomyces avidinii) (UniProt P22629); assay: streptavidin binders on small-molecule microarray, primary screen, artefact control for SMM compound annotation, biophysical, 635/667 nm fluorescence (AID 1147); conditions: streptavidin binding, higher = more signal;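 also: signal reflects streptavidin binding to arrayed compounds as a control protein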
# Sequence of Streptavidin (Streptomyces avidinii) (P22629 whole entry, looked up): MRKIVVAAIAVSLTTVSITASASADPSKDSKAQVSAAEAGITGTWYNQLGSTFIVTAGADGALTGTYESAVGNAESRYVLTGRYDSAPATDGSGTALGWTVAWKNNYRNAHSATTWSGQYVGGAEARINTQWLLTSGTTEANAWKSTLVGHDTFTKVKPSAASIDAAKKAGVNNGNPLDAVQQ
# [16] = small-molecule binders of probe aInhba, primary screen, biochemical, small-molecule microarray, 635/667 nm fluorescence (AID 1148); conditions: higher = more signal;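 also: score merges 667nm spot fluorescence with signal-to-noise for antibody binding to printed compounds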
# Torsin-1A (Homo sapiens) [17] = biological target: Torsin-1A (Homo sapiens) (UniProt O14656); assay: torsin A binders from cell lysate, primary screen, small-molecule microarray, wild-type, 635/667 nm (AID 1149); conditions: COS7 hTOR1A-WT lysate, 635 nm fluorescence, higher = more signal
# Sequence of Torsin-1A (Homo sapiens) (O14656 whole entry, looked up): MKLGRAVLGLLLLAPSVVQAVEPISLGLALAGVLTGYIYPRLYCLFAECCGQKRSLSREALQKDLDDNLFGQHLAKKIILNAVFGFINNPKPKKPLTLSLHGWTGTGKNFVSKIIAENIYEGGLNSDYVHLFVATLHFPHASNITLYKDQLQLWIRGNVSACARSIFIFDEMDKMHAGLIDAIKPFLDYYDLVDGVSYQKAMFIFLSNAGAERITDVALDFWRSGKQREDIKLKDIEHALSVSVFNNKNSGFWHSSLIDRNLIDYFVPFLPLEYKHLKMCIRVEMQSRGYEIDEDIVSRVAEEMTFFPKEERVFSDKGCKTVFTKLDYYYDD
# Torsin-1A (Homo sapiens) [18] = biological target: Torsin-1A (Homo sapiens) (UniProt O14656); assay: small-molecule binders of mutant TOR1A in lysate, primary screen, cell lysate, small-molecule microarray, COS7 lysate, 635/667 nm fluorescence (AID 1150); conditions: COS7 hTOR1A mutant lysate, 635 nm fluorescence, higher = more signal;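 also: score pools 667 nm emission and signal to noise measuring lysate protein binding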
# [19] = tested on: Sonic hedgehog protein (Shh); assay: small-molecule binders of Shh protein, primary screen, biochemical, small-molecule microarray, 635/667 nm fluorescence (AID 1151); conditions: small-molecule microarray binding, 635 nm fluorescence; higher = more signal;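 also: Shh protein binding to compounds spotted on small-molecule microarray slides; score combines spot fluorescence intensity with signal-to-noise across triplicate slides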
smiles,measurement,setting,value
CO[C@H]1O[C@H](CO)[C@@H](OC(=O)Nc2ccc(C#N)cc2)[C@@H]2OC(=O)[C@H](Cc3cccc(Br)c3)C/C=C/C[C@@H](Cc3cccc(Br)c3)C(=O)O[C@@H]12,composite z-score,[1],1.26
same,composite z-score,[2],0.776
same,composite z-score,[3],-0.611
same,composite z-score,[4],0.448
same,composite z-score,[5],1.2
same,composite z-score,[6],0.707
same,z-score,[7],1.39
same,composite z-score,Lefty1,1.13
same,composite z-score,[8],0.655
same,z-score,[9],0.782 (inactive)
same,composite z-score,[10],0.563
same,z-score,[11],-3.82 (inactive)
same,z-score,[12],-1.36 (inactive)
same,z-score,[13],-0.602 (inactive)
same,z-score,[14],-0.404 (inactive)
same,composite z-score,[15],0.336
same,composite z-score,[16],-0.0327
same,composite z-score,Torsin-1A (Homo sapiens) [17],0.185
same,composite z-score,Torsin-1A (Homo sapiens) [18],-0.163
same,composite z-score,[19],1.34
Cc1c(NC(=O)/C(C#N)=C/c2ccccc2Cl)c(=O)n(-c2ccccc2)n1C,composite z-score,[1],0.228
same,composite z-score,[2],0.654
same,composite z-score,[3],-0.0387
same,composite z-score,[4],0.425
same,composite z-score,[5],0.255
same,composite z-score,[6],-0.0318
same,z-score,[7],0.886
same,composite z-score,Lefty1,-0.0835
same,composite z-score,[8],0.195
same,z-score,[9],-0.805 (inactive)
same,composite z-score,[10],0.27
same,z-score,[11],-2.11 (inactive)
same,z-score,[12],-0.543 (inactive)
same,z-score,[13],-0.321 (inactive)
same,z-score,[14],-1.21 (inactive)
same,composite z-score,[15],1.73
same,composite z-score,[16],-0.0195
same,composite z-score,Torsin-1A (Homo sapiens) [17],0.461
same,composite z-score,Torsin-1A (Homo sapiens) [18],0.159
same,composite z-score,[19],0.0651
COCCCNC(=O)[C@@H]1c2ccccc2C(=O)N(C2Cc3ccccc3C2)[C@H]1c1ccc(CO)cc1,composite z-score,[1],3.04
same,composite z-score,[2],1
same,composite z-score,[3],0.407
same,composite z-score,[4],-0.284
same,composite z-score,[5],1.08
same,composite z-score,[6],1.35
same,z-score,[7],2.76
same,composite z-score,Lefty1,0.278
same,composite z-score,[8],-0.196
same,z-score,[9],-0.714 (inactive)
same,composite z-score,[10],-0.0499
same,z-score,[11],0.646 (inactive)
same,z-score,[12],0.48 (inactive)
same,z-score,[13],-0.619 (inactive)
same,z-score,[14],-0.67 (inactive)
same,composite z-score,[15],-0.449
same,composite z-score,[16],0.208
same,composite z-score,Torsin-1A (Homo sapiens) [17],0.717
same,composite z-score,Torsin-1A (Homo sapiens) [18],-0.184
same,composite z-score,[19],0.457
COC(=O)C(CC#Cc1ccc2c(c1)[C@]1(C(=O)N2)[C@H](C(=O)Nc2nc3ccccc3s2)[C@H]2C(=O)O[C@H](c3ccccc3)[C@H](c3ccccc3)N2[C@@H]1c1ccc(OCCO)cc1)C(=O)OC,composite z-score,[1],1.94
same,composite z-score,[2],1.1
same,composite z-score,[3],0.539
same,composite z-score,[4],0.978
same,composite z-score,[5],1.45
same,composite z-score,[6],1.39
same,z-score,[7],-1.94
same,composite z-score,Lefty1,1.27
same,composite z-score,[8],1.07
same,z-score,[9],-4.66 (inactive)
same,composite z-score,[10],1.07
same,z-score,[11],-2.48 (inactive)
same,z-score,[12],-1.7 (inactive)
same,z-score,[13],0.415 (inactive)
same,z-score,[14],-0.856 (inactive)
same,composite z-score,[15],1.25
same,composite z-score,[16],0.146
same,composite z-score,Torsin-1A (Homo sapiens) [17],1.65
same,composite z-score,Torsin-1A (Homo sapiens) [18],0.541
same,composite z-score,[19],1.53
C=CCC(OC(C)=O)[C@@H]1[C@@H](N(Cc2ccc(-c3cccc(C(F)(F)F)c3)o2)C(=O)c2ccc(C)cc2)c2cc(OCCCO)ccc2N1C(=O)Cc1ccc(OC)cc1 (stereo not given in full),composite z-score,[1],-0.139
same,composite z-score,[2],-0.269
same,composite z-score,[3],-0.542
same,composite z-score,[4],-0.366
same,composite z-score,[5],1.02
same,composite z-score,[6],-0.289
same,z-score,[7],1.36
same,composite z-score,Lefty1,0.189
same,composite z-score,[8],0.0232
same,z-score,[9],0.147 (inactive)
same,composite z-score,[10],0.058
same,z-score,[11],-0.159 (inactive)
same,z-score,[12],-0.853 (inactive)
same,z-score,[13],-0.477 (inactive)
same,z-score,[14],0.514 (inactive)
same,composite z-score,[15],-0.109
same,composite z-score,[16],-0.128
same,composite z-score,Torsin-1A (Homo sapiens) [17],-0.425
same,composite z-score,Torsin-1A (Homo sapiens) [18],0.197
same,composite z-score,[19],1.53
